Hits are enriched below; roughly 8.9% of the tested compounds scored in any of these assays.
KB-3-1 tox: KB-3-1 parental cell cytotoxicity; KB-3-1 viability, CellTiter-Glo ATP luminescence, 72 h; Potency, µM (titrated, usually from 46.1 µM), actives largely listed as cytotoxic; AID 1347075; actives 1.4% (n = 400,000); also: potency is read from the fitted curve at half-maximal effect; % is scaled to controls: 0 for no effect and ±100 for the full control effect; nearly all actives have a fitted effect of over 60% in size
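Parental KB-3-1 adenocarcinoma cells in phenol-red-free DMEM with 10% FBS were pin-treated with compounds at several concentrations, incubated 72 h at 37 °C, and viability read by CellTiter-Glo luminescence; concentration-effect curves were fitted after normalization.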
SW480 rerep: DNA re-replication induction in SW480 cells | SW480 DNA re-replication, Hoechst DNA content imaging, 48 h | Potency, µM (series often up to 46.1 µM), without a hit: at the top dose re-replication activation, actives largely listed as activators | actives 1.8% (n = 340,000) | AID 624297; also: potency is read from the fitted curve at half-maximal effect; % of control where 0% means no effect; nearly all actives have a fitted effect of over 55% in size
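Quantitative HTS format with DMSO vehicle controls; 48 hr drug incubation at 37 C, then 40 min Hoechst staining and scanning imager measurement at 405 nm excitation.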
KB-V1 MDR tox: KB-V1 MDR subline cytotoxicity; KB-V1 MDR cells viability, CellTiter-Glo, 72 h; Potency, µM (highest dose often 46.1 µM), actives largely listed as cytotoxic; actives 3.4% (n = 400,000); AID 1347076; also: potency is read from the fitted curve at half-maximal effect; % is scaled to controls: 0 for no effect and ±100 for the full control effect; nearly all actives have a fitted effect of over 60% in size
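Cytotoxicity toward P-gp-expressing KB-V1 cells was determined as loss of CellTiter-Glo luminescence after 72 h at 37 degrees C. Compounds were tested in quantitative HTS format across a concentration range, with curves fitted to normalized data.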
D3 antag: D3 dopamine receptor (human) antagonism; P35462; D3R cells, DiscoveRx beta-arrestin luminescence, antagonist mode; stronger effect = lower value; max response, negative = inhibition, %; actives 2.5% (n = 360,000); in the data active = max response below about -50%; inconclusive = no clear call, values can overlap the other calls; also: % is scaled to controls: 0 for no effect and ±100 for the full control effect
Target sequence (P35462 whole entry, looked up): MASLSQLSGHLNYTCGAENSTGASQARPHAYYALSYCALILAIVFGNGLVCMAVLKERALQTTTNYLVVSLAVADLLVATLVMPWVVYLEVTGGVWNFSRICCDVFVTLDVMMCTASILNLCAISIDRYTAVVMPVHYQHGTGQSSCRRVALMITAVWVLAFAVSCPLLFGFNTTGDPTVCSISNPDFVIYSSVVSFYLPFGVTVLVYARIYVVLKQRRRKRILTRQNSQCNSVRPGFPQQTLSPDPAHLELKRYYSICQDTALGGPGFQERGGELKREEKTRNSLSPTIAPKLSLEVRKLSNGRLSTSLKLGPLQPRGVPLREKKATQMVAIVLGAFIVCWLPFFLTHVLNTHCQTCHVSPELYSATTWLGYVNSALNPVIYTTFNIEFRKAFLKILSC
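Cells plated overnight at 1500 cells/well, then exposed to library compounds with dopamine controls for 90 minutes at 37 degrees C. DiscoveRx reagent added for 30–60 minutes at room temperature; luminescence read, quantitative HTS format.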
D3 ag: D3 dopamine receptor (human) agonism; D3R DiscoveRx beta-arrestin cells, luminescence, 90 min; max activation, %; actives 0.58% (n = 410,000); AID 652048; in the data active = max activation above about 30%; also: 0% is about no effect
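Agonist mode: compounds and dopamine controls were applied to plated cells for 90 min at 37 degrees C after an overnight attachment at 1500 cells/well. Luminescent read-out followed 30 - 60 minutes at room temperature with DiscoveRx detection reagent.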
MCF10A rerep: DNA re-replication induction in MCF 10a cells; MCF 10A DNA re-replication, Hoechst nuclear intensity, 48 h; Potency, µM (series often up to 46.1 µM), for inactives: at the top dose activity, positive = re-replication, usual class: activators; actives 2.9% (n = 350,000); AID 624296; also: potency is read from the fitted curve at half-maximal effect; % of control where 0% means no effect; nearly all actives have a fitted effect of over 50% in size
The depositor's hits bear a star; [ ] = remark or other dose. Unless noted, calls follow the shape of the dose curve; as a rule, active = well fitted curve in the direction sought with a large enough effect; inconclusive = small, poorly fitted or top-dose-only effect, or another doubt; inactive = no such curve, though single readings can be large; an effect the other way counts as inactive or inconclusive.

What do the screens show for `COc1ccc(CN2CCC(C(=O)c3ccc(F)cc3)CC2)cc1`?
KB-3-1 tox: inactive; SW480 rerep: 6%; KB-V1 MDR tox: inactive; D3 antag: -120*; D3 ag: -21; MCF10A rerep: 36%

Results for Cc1cc(-c2nn(-c3ccccc3F)cc2CN2CCCC(O)C2)c(C)s1 (centres undefined) ?
KB-3-1 tox: inactive; SW480 rerep: 7%; KB-V1 MDR tox: inactive; D3 antag: -13; D3 ag: -7; MCF10A rerep: 22%

What do the screens show for `O=c1c2c(-c3ccccc3)csc2ncn1/N=C/c1cccc([N+](=O)[O-])c1O`?
KB-3-1 tox: inactive; SW480 rerep: inconclusive; KB-V1 MDR tox: inactive; D3 antag: -52*; D3 ag: -15; MCF10A rerep: 7%

How did Cn1cc(C(=O)N/N=C/C2=C(N3CCOCC3)C(=C/c3ccc([N+](=O)[O-])cc3)/CC2)ccc1=O do in these assays?
KB-3-1 tox: inactive; SW480 rerep: -6%; KB-V1 MDR tox: inactive; D3 antag: 9; D3 ag: 2; MCF10A rerep: -3%

Results for O=C(O)c1ccc(/C=N/Nc2ccc(C(F)(F)F)cn2)cc1 ?
KB-3-1 tox: inactive; SW480 rerep: 5.8µM*; KB-V1 MDR tox: inactive; D3 antag: 1; D3 ag: 14; MCF10A rerep: 12µM*

Results for COc1ccc(CN2CC(=O)N(c3ccc(C)c(C)c3)C2=S)cc1OC ?
KB-3-1 tox: inactive; SW480 rerep: 6%; KB-V1 MDR tox: inconclusive; D3 antag: 18; D3 ag: 2; MCF10A rerep: 11%

What do the screens show for `Oc1ccc(Br)cc1/C=N/n1cnc2ccccc21`?
KB-3-1 tox: inactive; SW480 rerep: 2%; KB-V1 MDR tox: 15µM*; D3 antag: 0; D3 ag: -28; MCF10A rerep: inconclusive

What do the screens show for `COc1ccc(CNC(=O)c2cc(-c3cccs3)nc3ccccc23)c(OC)c1`?
KB-3-1 tox: inactive; KB-V1 MDR tox: inactive; D3 ag: 4

Results for CCN(c1ccccc1)S(=O)(=O)c1ccc(NC(=O)c2cc(=O)c3ccccc3o2)cc1 ?
KB-3-1 tox: inactive; KB-V1 MDR tox: inconclusive; D3 ag: 8

Results for NC(=O)c1ccsc1NC(=O)COC(=O)c1ccc([N+](=O)[O-])o1 ?
KB-3-1 tox: inactive; SW480 rerep: -37%; KB-V1 MDR tox: inactive; D3 antag: 3; D3 ag: 10; MCF10A rerep: 3%

How did O=c1[nH]c2ccc(Cl)cc2c(-c2ccccc2)c1CN1CCOCC1 do in these assays?
KB-3-1 tox: inactive; SW480 rerep: inconclusive; KB-V1 MDR tox: inconclusive; D3 antag: -58*; D3 ag: -18; MCF10A rerep: 173%

Results for CCOC(=O)c1ccc(-c2c(-c3ccccc3OC)sc3ccc(OC)cc23)cc1F ?
KB-3-1 tox: inactive; SW480 rerep: inconclusive; KB-V1 MDR tox: inactive; D3 antag: -27; D3 ag: -29; MCF10A rerep: inconclusive

What do the screens show for `CCOc1ccc(NC(=O)Nc2cccn(Cc3ccccc3)c2=O)cc1`?
KB-3-1 tox: inconclusive; SW480 rerep: 10%; KB-V1 MDR tox: 5.8µM*; D3 antag: 2; D3 ag: -1; MCF10A rerep: 17%

How did Cc1ccc(CNC(=O)CSc2ncc(S(=O)(=O)c3ccc(C)c(Cl)c3)c(=O)[nH]2)cc1 do in these assays?
KB-3-1 tox: inactive; KB-V1 MDR tox: inactive; D3 ag: -2

How did CC1(C(=O)O)CCCN(C(=O)C2(c3ccc(Cl)cc3)CCCC2)C1 (centres undefined) do in these assays?
KB-3-1 tox: inactive; KB-V1 MDR tox: inactive; D3 antag: 13; D3 ag: 3

How did Cc1ccc(NC(=O)c2ccc(C(=O)c3ccccc3)cc2)nc1 do in these assays?
KB-3-1 tox: 15µM*; SW480 rerep: inconclusive; KB-V1 MDR tox: inconclusive; D3 antag: -20; D3 ag: 6; MCF10A rerep: 1%

What do the screens show for `Cc1cc(=O)n(Cc2cccc(Cl)c2)c2c1c(C)nn2C`?
KB-3-1 tox: inactive; KB-V1 MDR tox: inactive; D3 ag: 13

How did Cc1ccc(NC2=C/C(=N/S(=O)(=O)c3cccs3)c3ccccc3C2=O)cc1C do in these assays?
KB-3-1 tox: inactive; SW480 rerep: -5%; KB-V1 MDR tox: inactive; D3 antag: 0; D3 ag: -3; MCF10A rerep: inconclusive

Results for Cc1ccc(C(=O)COC(=O)c2cc(-c3ccccc3)nc3ccccc23)cc1C ?
KB-3-1 tox: inactive; KB-V1 MDR tox: inactive; D3 ag: -12

Results for CCOc1cc2c(cc1O)C(=NOC)CC1C2CCC2(C)C(O)CCC12 (centres undefined) ?
KB-3-1 tox: 0.65µM*; SW480 rerep: 5.8µM*; KB-V1 MDR tox: 0.52µM*; D3 antag: 0; D3 ag: -10; MCF10A rerep: 2.1µM*

Results for CCNC(=O)C(=O)NCCC1CCCCN1S(=O)(=O)c1cccs1 (centres undefined) ?
KB-3-1 tox: inactive; SW480 rerep: -2%; KB-V1 MDR tox: inactive; D3 antag: -54*; D3 ag: -10; MCF10A rerep: 11%

How did COc1ccc(OC)c2sc(N3CCN(C(=O)C(C)(C)C)CC3)nc12 do in these assays?
KB-3-1 tox: inactive; KB-V1 MDR tox: inactive; D3 ag: -4

What do the screens show for `Cc1ccccc1NC(=O)CN(C)S(=O)(=O)c1cccc2nsnc12`?
D3 ag: -3

Results for CN1CCN(C(CNC(=O)c2c(F)cccc2F)c2ccc3c(c2)OCO3)CC1 (centres undefined) ?
KB-3-1 tox: inactive; KB-V1 MDR tox: inactive; D3 ag: 3

How did COc1ccc2cc(C(=O)Nc3ccc(Cl)cc3)sc(=O)c2c1OC do in these assays?
KB-3-1 tox: inactive; SW480 rerep: 19%; KB-V1 MDR tox: inactive; D3 antag: -69*; D3 ag: -29; MCF10A rerep: -5%

Results for Cc1ccc(C(=O)OCC(=O)NC(=O)NCc2ccccc2)cc1C ?
KB-3-1 tox: inactive; SW480 rerep: 4%; KB-V1 MDR tox: inactive; D3 antag: 17; D3 ag: -16; MCF10A rerep: 10µM*

How did O=C(/C=C/c1c[nH]c2ccccc12)c1cccc2ccccc12 do in these assays?
KB-3-1 tox: inconclusive; SW480 rerep: 16µM*; KB-V1 MDR tox: inconclusive; D3 antag: 8; D3 ag: -1; MCF10A rerep: 21µM*

How did CCOc1cc(OCC)cc(C(=O)NCCN2CCC(n3c(=O)[nH]c4ccccc43)CC2)c1 do in these assays?
KB-3-1 tox: inactive; KB-V1 MDR tox: inconclusive; D3 antag: -95*; D3 ag: -8

Results for Cc1ccc(/C=C/C(=O)NC(=S)Nc2ccccc2C(=O)NC2CCCCC2)cc1 ?
KB-3-1 tox: inactive; SW480 rerep: 2%; KB-V1 MDR tox: inactive; D3 antag: -14; D3 ag: -4; MCF10A rerep: inconclusive

What do the screens show for `COc1cc2c(cc1OC)C1(Nc3c-2c(C)nn3-c2ccccc2)C(=O)Nc2ccccc21` (centres undefined)?
KB-3-1 tox: inactive; SW480 rerep: -3%[9.22 µM]; KB-V1 MDR tox: inactive; D3 antag: -2; D3 ag: 1; MCF10A rerep: inconclusive

Results for O=C1/C(=N\S(=O)(=O)c2cccs2)C([n+]2cccc(Cc3ccccc3)c2)=C([O-])c2ccccc21 ?
KB-3-1 tox: inconclusive; SW480 rerep: 8.2µM*; KB-V1 MDR tox: inactive; D3 antag: 9; D3 ag: 11; MCF10A rerep: 0%
